# Data from PubChem BioAssay (NCATS).
# Test: qHTS profiling of the MIPE4 collection as inhibitors of Plasmodium falciparum (HB3) proliferation (AID 743347)
# Details: P. falciparum HB3 in erythrocytes, SYBR Green DNA, 72 h; at 28.5 µM (top of the series) unless noted
# Text: Plasmodium falciparum is a virulent malarial parasite that kills 1-2 million people worldwide each year. Transmitted by mosquitoes, the sporozoite form of the parasite enters the blood stream to infect hepatocytes, where they become merozoites that infect red blood cells (erythrocytes). Within erythrocytes, merozoites begin a […] cycle of growth and division, after which the parasite is released to infect new red blood cells. Gametocytes, which form within erythrocytes as well, circulate in the bloodstream and are ingested by the mosquito, thereby completing the life cycle. To profile malarial isolates for differential chemical responses and to identify inhibitors of malarial growth, an assay that measures P. falciparum growth and replication within erythrocytes was employed. This assay uses a DNA binding fluorescent dye (SYBR Green) to detect parasite DNA following cell lysis. Because mature erythrocytes lack DNA, only Plasmodium-derived DNA is detected.
# The SYBR Green viability assay was adapted from a method described previously (Plouffe et al., 2008). For screening 3 ul culture medium was dispensed into 1536 well black clear bottom plates (Aurora Biotechnologies) using a Multidrop Combi (Thermo Fisher Scientific Inc.), 23 nL compounds in DMSO were added by a pin tool (Kalypsys), and 5 ul of erythrocytes infected with P. falciparum (0.3% parasitemia, 2.5% hematocrit final concentration) were added. The plates were incubated at 37 C in a humidified incubator in 5% CO2 for 72 h, and 2 ul lysis buffer (20 mM Tris HCl, 10 mM EDTA, 0.16% saponin, 1.6% triton X, 10X SYBR Green I supplied as 10,000X […] by Invitrogen) was added to each well. The plates were mixed for 25 sec with gentle shaking and incubated overnight at room temperature in the dark. The following morning, fluorescence intensity at 485(14) nm excitation and 535(25) nm emission wavelengths was measured on an EnVision (Perkin Elmer) plate reader. Plate reads were normalized relative to the control inhibitor (0.29 uM artemisinin) and vehicle (DMSO) wells present on each plate and then corrected by an algorithm using vehicle-only control plates at the beginning and end of the compound plate stack.
row,Structure (SMILES),"growth, % of control"
1,O=C(C=Cc1ccc(O)cc1)c1ccc(O)cc1O,15.1%
2,CCC(=C(c1ccc(O)cc1)c1ccc(OCCNC)cc1)c1ccccc1,3.87%
3,C[C@]12C=CC(=O)C=C1CC[C@@H]1[C@@H]2[C@@H](O)C[C@@]2(C)[C@@H]1CC[C@]2(O)C(=O)CO,78%
4,c1cc(OCCN2CCCCC2)cc(-c2n[nH]c3ccc(-c4ncn[nH]4)cc23)c1,3.58%
5,NC[C@H]1O[C@H](O[C@@H]2[C@@H](O)[C@@H](O[C@H]3O[C@H](CO)[C@@H](O)[C@H](N)[C@@H]3O)[C@H](N)C[C@@H]2N)[C@H](O)[C@@H](O)[C@H]1O,66.9%
6,CC[C@H]1OC(=O)[C@H](C)[C@@H](O[C@H]2C[C@@](C)(OC)[C@@H](O)[C@H](C)O2)[C@H](C)[C@@H](O[C@@H]2O[C@H](C)C[C@H](N(C)C)[C@H]2O)[C@](C)(O)C[C@H](C)C(=NOCOCCOC)[C@H](C)[C@@H](O)[C@]1(C)O,82.6%
7,O=C(NCCCCN1CCOCC1)c1cc2ccccc2o1,87.4%
8,CSc1cccc(Nc2ncc3cc(-c4c(Cl)cccc4Cl)c(=O)n(C)c3n2)c1,9.92%
9,O=C(c1ccc(C=Cc2n[nH]c3ccccc23)cc1)N1CCNCC1,6.97%
10,CCC(C)SSc1ncc[nH]1 (stereo not given),92.3%
11,COc1ccc(C=CC(=O)Nc2ccccc2C(=O)O)cc1OC,32%
12,Nc1ccn([C@@H]2O[C@H](CO)[C@@H](O)[C@H]2O)c(=O)n1,108%
13,CN(C(Cc1ccc(OS(=O)(=O)c2cccc3cnccc23)cc1)C(=O)N1CCN(c2ccccc2)CC1)S(=O)(=O)c1cccc2cnccc12 (stereo not given),8.15%
14,CC(NCCc1ccc(O)cc1)C(O)c1ccc(O)cc1 (stereo not given),96.6%
15,CC(C)CNc1ccnc(NCc2csc(-c3ccccc3)n2)n1,10.6%
16,O=C(CCCN1CCN(c2ccc(F)cc2)CC1)NC1c2ccccc2CSc2ccccc21 (stereo not given),57.9%
17,CC(=O)OCC(=O)[C@@]12OC(C)(C)O[C@H]1C[C@H]1[C@@H]3C[C@H](F)C4=CC(=O)C=C[C@]4(C)[C@@]3(F)[C@@H](O)C[C@@]12C,61.2%
18,C#C[C@]1(O)CC[C@H]2[C@H]3CCc4cc(OC)ccc4[C@H]3CC[C@@]21C,87.7%
19,CC(C)C[C@@H](N)[C@H](O)C(=O)N[C@H](C(=O)N[C@H](C(=O)N[C@@H](CC(=O)O)C(=O)O)C(C)C)C(C)C,107%
20,Nc1ncnc2c1c(-c1cccc(OCc3ccccc3)c1)cn2C1CC(CN2CCC2)C1 (stereo not given),12.8%

row,Structure (SMILES),"growth, % of control"
1,Cc1nc(NC(=O)N2CCC[C@@H]2C(N)=O)sc1-c1csc(C(C)(C)C)n1,14.5%
2,CCNC(=O)CCCC=CC[C@@H]1[C@H](C=CC(O)CCc2ccccc2)[C@@H](O)C[C@@H]1O (stereo not given in full),74.9%
3,CC[C@H](C)n1cc(C)c2c(C(=O)NCc3c(C)cc(C)[nH]c3=O)cc(-c3ccc(N4CCNCC4)nc3)cc21,6.2%
4,CC(=O)N1CCN(c2ccc(OCc3nn(C)c(C)c3-c3cccc4c(CCCOc5cc(C)c(Cl)c(C)c5)c(C(=O)O)n(Cc5cccnc5)c34)cc2)CC1,6.27%
5,CCC=CC[C@H]1C(=O)CC[C@@H]1CC(=O)OC,79.8%
6,CCC(=O)NCC[C@@H]1CCc2ccc3c(c21)CCO3,107%
7,N#Cc1ccc(Oc2ccc3c(c2)COB3O)cc1,24.2%
8,N#Cc1c(N(CC(=O)O)CC(=O)O)sc(C(=O)O)c1CC(=O)O,105%
9,Clc1ccc(C2(c3ccc(-c4cn[nH]c4)cc3)CCNCC2)cc1,4.19%
10,COc1c(C)cnc(Cn2cnc3c(Cl)nc(N)nc32)c1C,21.1%
11,CN(C)CCN(C)C(=O)c1ccc(NC(=O)Nc2ccc(-c3nc(N4CCOCC4)c4ccn(CC(F)(F)F)c4n3)cc2)cc1,5.21%
12,COc1ccc2cc1Oc1ccc(cc1)C[C@H]1c3cc(c(OC)cc3CCN1C)Oc1c(OC)c(OC)cc3c1[C@H](C2)N(C)CC3,13.9%
13,CN(C)CCN(Cc1ccc(Cl)cc1)c1ccccn1,53%
14,Cc1nc2c([nH]1)CCN(C(=O)c1ccc(NC(=O)c3ccccc3-c3ccccc3)cc1)c1ccccc1-2,9.61%
15,CN1CC(=O)NC1=NC(=O)Nc1cccc(Cl)c1,98.8%
16,CC(C)C[C@@H](C(=O)N[C@H](C(=O)OC1CCCC1)c1ccccc1)[C@H](O)C(=O)NO,7.8%
17,O=C(c1ccc(C(=O)N2CCC(N3CCCC3)CC2)c(Nc2ccccc2)c1)N1CCC(N2CCCC2)CC1,82.3%
18,CCOC(=O)[C@H]1O[C@H]1C(=O)N[C@@H](CC(C)C)C(=O)NCCC(C)C,4.47%
19,CN[C@@H]1[C@@H](O)[C@@H](O[C@@H]2[C@@H](O)[C@H](O[C@H]3O[C@H](CN)[C@@H](O)[C@H](O)[C@@H]3O)[C@@H](N)C[C@@H]2NC(=O)[C@@H](O)CN)OC[C@]1(C)O,53.1%
20,O=C(O)C1=NC(C(=O)O)CC(C=CN2c3cc(O)c(OC4OC(CO)C(O)C(O)C4O)cc3CC2C(=O)O)=C1 (stereo not given),92%
